According to PubChem BioAssay AID777 (Sanford-Burnham Center for Chemical Genomics, 2007):
Out of some 96,000 compounds screened, about 19,000 (20%) were called active. A selection follows. Values without a mark were called inactive.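 Rule for the calls: active = blocking of liver enzyme CYP2C9 beyond about 50% at 5 µM (limit read from the data); inactive = the rest.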

These compounds were tested against Cytochrome P450 2C9 (Homo sapiens) (UniProt P11712) (assay: blockers of cytochrome P450 2C9 activity – biochemical, luminescence, ADME assay, primary screen (AID 777)). Details: CYP2C9 Supersomes, luciferin-H conversion, at 5 µM, active compounds read high.
Chain of Cytochrome P450 2C9 (Homo sapiens) (P11712 whole entry, looked up): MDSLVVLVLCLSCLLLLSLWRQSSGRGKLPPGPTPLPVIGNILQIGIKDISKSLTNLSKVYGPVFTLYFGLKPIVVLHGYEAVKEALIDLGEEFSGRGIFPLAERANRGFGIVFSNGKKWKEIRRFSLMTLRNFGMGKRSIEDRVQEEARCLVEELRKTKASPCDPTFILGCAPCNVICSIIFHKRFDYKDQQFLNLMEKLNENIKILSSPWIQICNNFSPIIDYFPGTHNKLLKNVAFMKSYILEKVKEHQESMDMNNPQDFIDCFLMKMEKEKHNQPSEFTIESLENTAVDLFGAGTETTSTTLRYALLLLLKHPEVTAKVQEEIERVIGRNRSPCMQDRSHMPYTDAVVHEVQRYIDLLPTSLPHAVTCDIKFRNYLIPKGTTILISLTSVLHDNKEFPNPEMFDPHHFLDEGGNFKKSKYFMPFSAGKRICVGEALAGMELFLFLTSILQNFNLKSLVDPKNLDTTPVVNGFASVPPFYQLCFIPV

| SMILES | inhibition |
| --- | --- |
| O=C(O)C1CSC(c2cccnc2)N1 (stereo not given) | -16.9% |
| CCC(=NCCCO)c1c(O)n(-c2ccc(OC)cc2)c(=O)[nH]c1=O | -2.8% |
| CCc1nc2ccccc2c(=O)n1-c1cccc(OC)c1 | -4% |
| COc1ccccc1N=C1SCCCN1C | -3.6% |
| COc1ccc(C2NCc3ccc4c(c3-n3cccc32)OCO4)cc1OC (stereo not given) | 10.3% |
| COc1ccc(C(=O)C2CN(C)CC2C(=O)c2ccc(OC)cc2)cc1 (stereo not given) | 12.4% |
| CCOC(=O)c1c(N)n(CCN2CCOCC2)c2nc3ccccc3nc12 | 25.6% |
| CC(=NCC1CCCO1)c1c(O)n(-c2ccccc2)c(=O)[nH]c1=O (stereo not given) | 27.9% |
| COc1ccc(CN2CCN(c3ccccc3F)CC2)c(OC)c1 | 60.9% (active) |
| C=CCN1C(=O)C2(C(C(=O)OCC)=C(N)Oc3c2c(=O)oc2ccccc32)c2ccccc21 (stereo not given) | 88.5% (active) |
| Cc1cc(C)cc(NC(=S)NC2CC3CCCC(C2)N3Cc2cccs2)c1 (stereo not given) | 8.1% |
| CC(=NC1CCN(Cc2ccccc2)CC1)c1c(O)n(C)c(=O)n(C)c1=O | 17.4% |
| Nc1ccc(C(=O)N/N=C2/CN3CCC2CC3)cc1 | 8% |
| CC[N+](CC)(CC)CCCCCCCCCC[N+](CC)(CC)CC | -4.4% |
| Fc1ccc(N2CCN(Cc3ccc4c(c3)OCO4)CC2)cc1 | 14.2% |
| O=c1c2ccccc2nc(-c2ccc(Cl)cc2Cl)n1-c1ccncc1 | 17.2% |
| CCN1CCN(C(=O)Cc2coc3cc(C)cc(C)c23)CC1 | -3.2% |
| CCOc1ccc(CN(CCCl)CCCl)cc1C(=O)OC | 97.3% (active) |
| Cc1cccc(N2C(=O)NC(=O)/C(=C\c3cnn(-c4ccccc4)c3)C2=O)c1 | -9.5% |
| CCCC(C)n1[nH]c(=O)c2c1NC(=O)CSC2c1ccc(OC)c(OC)c1 (stereo not given) | 1.7% |
| COc1ccc(S(=O)(=O)NCc2ccc(C(=O)N3CCC4(CC3)OCCO4)cc2)cc1 | 4.3% |
| CCC(=O)CC(c1ccc([N+](=O)[O-])cc1)c1c(O)c2ccccc2oc1=O (stereo not given) | 75.8% (active) |
| CCOC(=O)c1c(-c2ccccc2)oc2ccc(OC(=O)N(C)C)cc12 | 55% (active) |

| SMILES | inhibition |
| --- | --- |
| CCOC(=O)C1SC2(C(F)(F)C(F)F)CC1(O)c1c(c(OC)c3occc3c1OC)O2 (stereo not given) | 87% (active) |
| CC(=O)NC(=O)NC(C)Cc1ccccc1 (stereo not given) | -12.4% |
| O=C(CCN1CCCCC1)NCC(=O)Nc1ccc(Br)cc1C(=O)c1ccccc1 | -14.9% |
| CCN1c2nc3c(C)cccn3c(=O)c2CC2(C(=O)N(C)C(=O)N(C)C2=O)C1C (stereo not given) | -8.4% |
| CN1C2C=C(N(C(=O)c3ccc(Cl)cc3)c3ccccc3)CC1CC2 (stereo not given) | 6.8% |
| Cc1ccc(N(C)C(=O)Oc2cccc3ccc(C)nc23)cc1 | 36.4% |
| O=C(c1cc2nc(-c3ccccc3)cc(-c3ccccc3)n2n1)N1CCC2(CC1)OCCO2 | 94.6% (active) |
| CCCCn1c(O)c(C(CC)=NCc2ccco2)c(=O)[nH]c1=O | 56.4% (active) |
| CNC(=O)N(C)c1nnc(C(C)(C)C)s1 | -22.2% |
| CC(=O)Nc1ccccc1C(=O)OCC(=O)c1cccc2ccccc12 | 80.7% (active) |
| CNP1(NC)=Nc2nn(-c3ccccc3)c(N)c2C(c2ccccc2)=N1 | -4% |
| CCNc1nc2[nH]c(=O)c3c(c2s1)OC(N)=C(C#N)C3c1cccs1 (stereo not given) | -5.9% |
| O=C(COc1ccc2ccccc2c1)N1CCN(Cc2ccncc2)CC1 | 90.5% (active) |
| N#Cc1ccc(Cn2cc(C(=O)c3ccco3)c3ccccc32)cc1 | 77.3% (active) |
| C=Cn1ccnc1P(=S)(c1cc(N(CC)CC)ns1)c1nccn1C=C | 12.6% |
| CCN(CC)CCOC(=O)c1cc2cc(COC)ccc2o1 | -1.3% |
| Cc1ccc(P(=S)(c2ccc(C)o2)N2CCOCC2)o1 | 11% |
| CN1CCC(N(C)Cc2cccnc2)CC1 | -6.3% |
| C/C(CCc1c[nH]c2ccccc12)=N\O | -21.6% |
| CC1(C)C(c2ccccc2)=NC(c2cccnc2)=[N+]1[O-] | 38.2% |
| CC(=O)N(C1=NCCCS1)c1ccccc1F | 18.1% |
| COc1ccccc1N1CCN(C(CNC(=O)Oc2ccccc2)c2cccnc2)CC1 (stereo not given) | 44.1% |
| CN(C)C(=O)NC(O)C(Cl)(Cl)Cl (stereo not given) | 74.8% (active) |

| SMILES | inhibition |
| --- | --- |
| O=C1NC(=O)C(C/C=C/c2ccccc2)C(=O)N1 | -3% |
| Cc1cc(N2C(=O)C3CCCN3C2c2ccc(Cl)c(Cl)c2)no1 (stereo not given) | 41.4% |
| CCOC(=O)C(O)(c1ccc(N)c(OC)c1)C(F)(F)F (stereo not given) | 25.7% |
| CSC1=NP(=S)(SC)N(C)c2nc3n(c21)CCC3 (stereo not given) | 9.2% |
| COC(=O)N(c1ccc(OC)cc1)P1(=S)OCCC(C)O1 (stereo not given) | 12.9% |
| Cc1cccc(-n2c(C)nc3cc(C(=O)N4CCC5(CC4)OCCO5)ccc32)c1 | 13.7% |
| Cc1nc2nc(C)c(CCC(=O)N3CCC4(CC3)OCCO4)c(C)n2n1 | 3.8% |
| CN1CCN(Cc2ccccc2C(F)(F)F)CC1 | 0.4% |
| CC(C)c1ccc(O)c(CN2CCN(c3ccccc3)CC2)c1 | 19.1% |
| Cc1ccc(Cn2nnnc2CN2CCC(n3nnc4ccccc43)CC2)cc1 | 93.4% (active) |
| c1ccc2sc(C3CCCNC3)nc2c1 (stereo not given) | -23% |
| CCOC(=O)C1CN(C)CCC1=O (stereo not given) | 1.1% |
| CCC(=NCCc1ccccc1)c1c(O)n(C2CCCCC2)c(=O)[nH]c1=O | 68.4% (active) |
| CC(=O)c1c(O)n(C2CCCCCC2)c(=O)[nH]c1=O | 82.9% (active) |
| CC1=C(C(=O)Nc2ccccc2)SCCO1 | -1.2% |
| CCCCCn1c(=O)c(C(=O)Nc2c(C)n(C)n(-c3ccccc3)c2=O)c(O)c2ccccc21 | 25.9% |
| O=C(c1cc(S(=O)(=O)N2CCOCC2)ccc1F)N1CCC2(CC1)OCCO2 | -0.4% |
| COC(=O)C(c1ccccc1)N1CCCCCC1 (stereo not given) | 5.8% |
| CCOC(=O)CC1=C(C(=O)OCC)C2(C(=O)N1)C(C(=O)OC)=C(N)Oc1ccccc12 (stereo not given) | 20.6% |
| CC(=O)c1ccc(OC(NC(=O)Cc2ccccc2)C(Cl)(Cl)Cl)cc1 (stereo not given) | 86.4% (active) |
| Cn1c(O)c(C=Nc2ccc3c(c2)CCC3)c(=O)n(C)c1=O | 11.5% |
| CCCCCn1c(=O)c(C(=O)NCc2ccccn2)c(O)c2ccccc21 | 78.1% (active) |
| CCCCCCN=C(CC)c1c(O)n(CCCC)c(=O)[nH]c1=O | 93.6% (active) |

| SMILES | inhibition |
| --- | --- |
| CCOC(=O)c1c(N)n(Cc2ccccc2)c2nc3ccccc3nc12 | 12% |
| CC12CN3CC(C)(CN(C1)C3c1cccs1)C2 (stereo not given) | -10.5% |
| O=C(c1cc(-c2ccncc2)nc2ccccc12)N1CCC2(CC1)OCCO2 | 41.9% |
| Cn1c(C(=O)N2CCC(C(=O)N3CCC4(CC3)OCCO4)CC2)cc2sccc21 | -32.3% |
| CC(=C1C(=O)c2ccccc2C1=O)N1CCN(CCN=Cc2c(O)n(C)c(=O)n(C)c2=O)CC1 | 43.2% |
| Cn1c(O)c(C=NCCCC(=O)O)c(=O)n(C)c1=O | -3.8% |
| CN1CCN(C(=O)COc2ccc(C(C)(C)C)cc2Br)CC1 | -18% |
| CC(C)(C)c1ccc(CN2C(=O)CN=C(c3ccccc3)c3ccccc32)cc1 | 18.9% |
| CCc1cccc2c(C#N)cn(CC(=O)N3CCOCC3)c12 | 37.3% |
| CCOC(=O)C(O)(c1ccc(NC(=O)c2ccco2)c(OC)c1)C(F)(F)F (stereo not given) | 71.4% (active) |
| CCOc1ccc(C2SCC(=O)Nc3c2c(C)nn3C2CCOC(C)(C)C2)cc1 (stereo not given) | 7.4% |
| COc1ccc(CCn2c(O)c(C=NCCCn3ccnc3)c(=O)[nH]c2=O)cc1OC | 61.3% (active) |
| C[N+]12CN3CN(CN(C3)C1)C2 | 0.8% |
| NC(=O)Nc1cccc(C(F)(F)F)c1 | -12.3% |
| COc1cc(Cn2c(N)c(C(=O)NCc3ccco3)c3nc4ccccc4nc32)cc(OC)c1OC | 100% (active) |
| OC(CNC1CCCCC1)c1ccccc1 (stereo not given) | 28.7% |
| COC(=O)CN1C(=O)C2(C(C(=O)OC)=C(N)Oc3ccccc32)C2=C1CC(C)(C)CC2=O (stereo not given) | 38.6% |
| CCN(CC)P(=O)(Oc1cccc(C)c1)N(CC)CC | 46.2% |
| O=C(CN1CCCCC1)Nc1ccc(Br)cc1C(=O)c1ccccc1Cl | 8.7% |
| CCC(=NCc1ccco1)c1c(O)n(Cc2ccccc2)c(=O)[nH]c1=O | 35.4% |
| O=C(CSC1c2ccccc2-c2ccccc21)N/N=C/c1ccccc1 | 21.3% |
| Cc1ccc(C)c(NC2=NCCCS2)c1 | -2.6% |
| COc1ccccc1-n1c(O)c(C=NC2CC2)c(=O)[nH]c1=O | -3.5% |

| SMILES | inhibition |
| --- | --- |
| N[C@@H](Cc1c[nH]c2ccccc12)c1nnc(SCc2c(F)cccc2Cl)o1 | 70.3% (active) |
| c1cncc(CNC2=NCCC2)c1 | -10.2% |
| CN1CCN(Cc2ccc(OC(F)(F)F)cc2)CC1 | 3.1% |
| CC(=O)N1CN2CN(C(C)=O)CC(C(=O)c3ccc(Br)cc3)(C2)C1 | -14.6% |
| CCC/C(=N\O)c1c[nH]c2ccccc12 | 10.1% |
| O=C1/C(=C\c2ccc3c(c2)OCO3)N2CCC1CC2 | 22.5% |
| c1ccc(C2NCc3ccccc3-n3cccc32)cc1 (stereo not given) | 19.1% |
| CCOC(=O)C1=C(C)OC(N)=C(C(=O)OC)C12C(=O)Nc1ccc(Br)cc12 (stereo not given) | 22% |
| Cc1ccc2c(c1)C1CN(C)CCC1N2C(=O)Cn1nnc(-c2ccccc2F)n1 (stereo not given) | 4.5% |
| O=C(C1CC(=O)N(C2CCCC2)C1)N1CCC2(CC1)OCCO2 (stereo not given) | 9.5% |
| CCN(CC)C(=O)c1ccc(NC(=O)c2cc(-n3cnnc3)ccc2Cl)cc1 | 32.9% |
| CCOC(=O)c1c(C)c(C(=O)N2CCC3(CC2)OCCO3)c(C)n1CC | 31.2% |
| O=c1c2ccccc2nc(-c2ccco2)n1-c1ccc(Br)cn1 | -4.8% |
| Cc1cc(OCc2cc(C(=O)O)oc2C)c2c3c(c(=O)oc2c1)CCCC3 | 22.2% |
| CC(=NCc1ccc2c(c1)OCO2)c1c(O)[nH]c(=O)[nH]c1=O | -11.9% |
| CCOP(=S)(OCC)SCOC(=O)NCC(=O)OC | 71.1% (active) |
| CC(C)c1ccc(OCC(=O)N2CCN(C)CC2)c(Br)c1 | -1.3% |
| Cc1nc2ccccn2c1P(=S)(N1CCCCC1)N1CCCCC1 | 11.7% |
| COC(=O)C(O)(c1ccc(NC(=O)c2ccco2)c(OC)c1)C(F)(F)F (stereo not given) | 75.9% (active) |
| COc1ccccc1CN1CCN(C(=O)Cc2ccccc2)CC1 | 31.5% |
| COc1ccc(-c2nc(CS(=O)CC(=O)N3CCC4(CC3)OCCO4)c(C)o2)cc1 (stereo not given) | 14.5% |
| Fc1cccc(F)c1CN1CCN(Cc2c(F)cccc2F)CC1 | 7.2% |
| COc1ccc(CCn2c(O)c(C=NC3CC3)c(=O)[nH]c2=O)cc1OC | 16.5% |
